Test results as given in the supplement of paper PMC10646978.
± gives the standard deviation.

Tests used:
Conditions in all cases: modulator concentration 10 µM
[1] = test system: RAW-Dual (murine macrophage reporter line); assay: NF-kB reporter (SEAP) activity fold change vs agonist alone; higher = enhanced NF-kB activity
How it was run: (§1)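 Overnight stimulation with a PRR agonist followed pre-incubation for 1 hour at 37 °C with compound at 10 μM final. This was done in RAW-Dual murine macrophage reporter cells seeded at 50 000 per well in 384-well plates. NF-κB (SEAP, QUANTI-Blue absorbance at 620 nm) and IRF (Lucia luciferase, QUANTI-Luc luminescence) were read from the supernatant. Each reporter's fold change relative to the mean agonist-only control on the same plate was averaged over replicate plates.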

[2] = test system: RAW-Dual (murine macrophage reporter line); assay: IRF reporter (Lucia luciferase) activity fold change vs agonist alone; higher = enhanced IRF activity
How it was run: as §1

[3] = test system: RAW-Dual (murine macrophage reporter line); assay: viability score (confluency relative to resting cells, overnight) (fraction); higher = more viable, active = viable (0.7 or more)
How it was run: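 RAW-Dual macrophages in 384-well plates were incubated overnight with compound, final concentration 10 μM. Confluency images from IncuCyte were processed in IncuCyte software into two masks covering all imaged wells. The viability score is each well's confluency relative to resting cells, and a compound met the cutoff when both masks exceeded 70% of resting cells.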

[4] = agonist: CpG ODN 1826 0.5 ug/mL

Row | SMILES | NF-kB reporter [1, 4] | NF-kB reporter ([1]; agonist: LPS 0.1 ug/mL) | NF-kB reporter ([1]; agonist: MPLA […]) | IRF reporter ([2]; agonist: 3'3'-cGAMP 10 ug/mL) | IRF reporter ([2]; agonist: LPS 0.1 ug/mL) | IRF reporter ([2]; agonist: MPLA […]) | viability score [3]
1 | CN1CCN(c2ccc3nc(-c4c(N)c5c(F)cccc5[nH]c4=O)[nH]c3c2)CC1 | 0.277 ± 0.1 | 1.19 ± 0.35 | 1.39 ± 0.59 | 0.0238 ± 0.0011 | 0.491 ± 0.07 | 0.197 ± 0.015 | 0.799 (active)
2 | COc1ccccc1OCCNCC(O)COc1cccc2[nH]c3ccccc3c12 (configuration not stated) | 0.0926 ± 0.0072 | 0.894 ± 0.057 | 0.892 ± 0.084 | 1.26 ± 0.086 | 1.53 ± 0.11 | 1.53 ± 0.16 | 0.957 (active)
3 | Cl.Nc1c(Br)cc(Br)cc1CNC1CCC(O)CC1 (configuration not stated) | 0.911 ± 0.074 | 0.95 ± 0.1 | 1.04 ± 0.03 | 0.908 ± 0.065 | 0.94 ± 0.096 | 0.999 ± 0.079 | 0.998 (active)
4 | CN(C)CCN(Cc1ccccc1)c1ccccn1.Cl | 0.731 ± 0.19 | 0.911 ± 0.052 | 0.927 ± 0.064 | 0.811 ± 0.074 | 0.954 ± 0.22 | 0.854 ± 0.081 | 1.01 (active)
5 | CS(=O)(=O)O.O=C(NC1CCN(CCCCC2(C(=O)NCC(F)(F)F)c3ccccc3-c3ccccc32)CC1)c1ccccc1-c1ccc(C(F)(F)F)cc1 | 0.0785 ± 0.0033 | 0.0479 ± 0.004 | 0.118 ± 0.0076 | 0.0799 ± 0.0056 | 0.0322 ± 0.0052 | 0.0401 ± 0.0064 | 0.258 (inactive)
6 | O=C(CCC(=O)OCC(=O)c1cccs1)Nc1ccc(Oc2ccccc2)cc1 | 0.756 ± 0.064 | 0.842 ± 0.054 | 1.04 ± 0.12 | 0.995 ± 0.05 | 1.22 ± 0.085 | 1.38 ± 0.13 | 1 (active)
7 | CCc1cc2c(-c3ccccc3)cc(=O)oc2cc1OC(C)=O | 0.702 ± 0.12 | 1.09 ± 0.088 | 0.886 ± 0.085 | 0.974 ± 0.069 | 1.07 ± 0.3 | 1.07 ± 0.21 | 1 (active)
8 | CCOC(=O)N1CCN(C(=O)C2CCN(Cc3ccc(C)o3)CC2)CC1 | 0.941 ± 0.15 | 1.04 ± 0.089 | 0.98 ± 0.08 | 1.02 ± 0.051 | 1.26 ± 0.3 | 1.41 ± 0.3 | 0.991 (active)
9 | CCN(CC)c1ccc(C=NNC(=O)c2ccccc2)c(O)c1 | 2.34 ± 0.38 | 2.11 ± 0.16 | 4.3 ± 0.34 | 0.0729 ± 0.013 | 2.18 ± 0.29 | 2.36 ± 0.42 | 0.814 (active)
10 | COC(=O)C1=C(C)NC(=O)CC1c1cc([N+](=O)[O-])ccc1Cl (configuration not stated) | 0.933 ± 0.055 | 0.986 ± 0.11 | 0.955 ± 0.058 | 0.966 ± 0.032 | 1.16 ± 0.099 | 0.994 ± 0.24 | 0.988 (active)
11 | COCCNCCOc1cc(C)c(Cl)c(C)c1 | 0.908 ± 0.078 | 0.952 ± 0.045 | 0.932 ± 0.085 | 0.947 ± 0.049 | 1.52 ± 0.098 | 1.67 ± 0.17 | 0.974 (active)
12 | CS(=O)(=O)C1CCN(C(=O)C2(c3ccccc3)CCOCC2)C1 (configuration not stated) | 0.986 ± 0.11 | 1.04 ± 0.083 | 0.927 ± 0.047 | 0.977 ± 0.068 | 1 ± 0.087 | 1.03 ± 0.33 | 1.02 (active)
13 | COc1cccc2c1C(=O)c1c(O)c3c(c(O)c1C2=O)C[C@@](O)(C(C)=O)C[C@@H]3O[C@H]1C[C@H](N)[C@H](O)[C@H](C)O1 [Prestw-487] | 0.0705 ± 0.0054 | 0.0667 ± 0.019 | 0.095 ± 0.0092 | 0.0214 ± 0.0026 | 0.024 ± 0.0063 | 0.0245 ± 0.0067 | 0.325 (inactive)
14 | COc1ccc(CCNCC(O)COc2cccc(C)c2)cc1OC.Cl (configuration not stated) | 0.68 ± 0.16 | 1.15 ± 0.057 | 1.06 ± 0.099 | 0.824 ± 0.029 | 1.19 ± 0.14 | 1.43 ± 0.25 | 0.985 (active)
15 | c1ccc(CSc2nnc(-c3ccncc3)o2)cc1 | 1.08 ± 0.075 | 1.18 ± 0.073 | 1.44 ± 0.13 | 0.379 ± 0.017 | 0.65 ± 0.056 | 0.501 ± 0.068 | 0.988 (active)
16 | COc1ccc(C=NNC(=O)CSc2nnc(-c3ccncc3)n2-c2ccccc2)cc1OC | 1.05 ± 0.12 | 1 ± 0.1 | 0.962 ± 0.034 | 0.954 ± 0.05 | 1.04 ± 0.07 | 1.01 ± 0.12 | 0.998 (active)
17 | O=C(Cn1c(C(F)(F)F)nc2ccccc21)c1ccc(OC(F)F)cc1 | 0.916 ± 0.086 | 1.07 ± 0.084 | 0.884 ± 0.062 | 1.06 ± 0.061 | 1.3 ± 0.15 | 1.02 ± 0.072 | 1.01 (active)
18 | COc1ccc(CC(N)C(=O)NC2C(CO)OC(n3cnc4c(N(C)C)ncnc43)C2O)cc1.Cl.Cl (configuration not stated) | 0.817 ± 0.068 | 0.514 ± 0.044 | 0.936 ± 0.094 | 0.699 ± 0.022 | 1.03 ± 0.13 | 1.3 ± 0.21 | 0.817 (active)
19 | CCOc1cc2ncc(C#N)c(Nc3ccc(OCc4ccccn4)c(Cl)c3)c2cc1NC(=O)/C=C/CN(C)C | 0.161 ± 0.007 | 0.781 ± 0.075 | 0.907 ± 0.092 | 0.694 ± 0.032 | 1.46 ± 0.26 | 1.56 ± 0.57 | 0.977 (active)
20 | CN1C2CCCC1CC(NC(=O)c1nn(C)c3ccccc13)C2.Cl (configuration not stated) | 0.712 ± 0.31 | 0.879 ± 0.044 | 0.984 ± 0.069 | 0.873 ± 0.034 | 1.13 ± 0.16 | 1.03 ± 0.19 | 0.998 (active)
21 | COc1cccc2c1C(=O)c1c(O)c3c(c(O)c1C2=O)C[C@@](O)(C(=O)CO)C[C@@H]3O[C@@H]1C[C@H](N)[C@@H](O)[C@H](C)O1 [Prestw-1752] | 0.219 ± 0.025 | 0.0896 ± 0.013 | 0.169 ± 0.016 | 0.264 ± 0.011 | 0.185 ± 0.05 | 0.33 ± 0.053 | 0.458 (inactive)
22 | COc1cccc2c1C(=O)c1c(O)c3c(c(O)c1C2=O)C[C@@](O)(C(=O)CO)C[C@@H]3O[C@H]1C[C@H](N)[C@H](O)[C@H](C)O1.Cl | 0.0942 ± 0.012 | 0.0784 ± 0.0047 | 0.178 ± 0.036 | 0.101 ± 0.014 | 0.0915 ± 0.01 | 0.127 ± 0.024 | 0.372 (inactive)
23 | NC(=O)c1cccc2cn(-c3ccc([C@@H]4CCCNC4)cc3)nc12 | 0.187 ± 0.014 | 0.573 ± 0.051 | 0.85 ± 0.072 | 0.508 ± 0.051 | 0.559 ± 0.07 | 0.977 ± 0.088 | 0.887 (active)
24 | C=C1CCC(NS(=O)(=O)c2ccc(-c3coc(C)n3)cc2)CC1 | 1.04 ± 0.056 | 1.15 ± 0.091 | 1.14 ± 0.062 | 1.22 ± 0.062 | 1.14 ± 0.11 | 1.2 ± 0.17 | 0.834 (active)
25 | CCC(C(=O)N1CCN(CCn2ccnc2-c2ccccc2)CC1)c1ccccc1 (configuration not stated) | 0.982 ± 0.17 | 0.999 ± 0.14 | 1.24 ± 0.076 | 1 ± 0.13 | 1.04 ± 0.24 | 0.956 ± 0.4 | 0.984 (active)
26 | NC(=O)CSc1nc(O)cc(=O)n1-c1ccccc1F | 0.987 ± 0.16 | 1.06 ± 0.088 | 1.09 ± 0.11 | 0.978 ± 0.048 | 1.39 ± 0.26 | 1.23 ± 0.13 | 1.01 (active)
